Screening results: PubChem, National Center for Advancing Translational Sciences (NCATS)
JMJD2E inh: qHTS Assay for Inhibitors of Human Jumonji Domain Containing 2E (JMJD2E) | JMJD2E catalytic domain, FDH-coupled NADH fluorescence (FDH is formaldehyde dehydrogenase) | Lysine-specific demethylase 4E (Homo sapiens), B2RXH2 | actives 1.6% (n = 230,000) | Potency, µM (doses to about 57.1 µM), for inactives: top-dose activity change, negative = inhibition, hits mostly inhibitors;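 further: potency means the concentration at half of the fitted maximal effect; 0% = wells with enzyme and -100% = buffer wells without enzyme; nearly all actives have a fitted effect of over 50% in size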
Target sequence (B2RXH2 1-337 limits assumed): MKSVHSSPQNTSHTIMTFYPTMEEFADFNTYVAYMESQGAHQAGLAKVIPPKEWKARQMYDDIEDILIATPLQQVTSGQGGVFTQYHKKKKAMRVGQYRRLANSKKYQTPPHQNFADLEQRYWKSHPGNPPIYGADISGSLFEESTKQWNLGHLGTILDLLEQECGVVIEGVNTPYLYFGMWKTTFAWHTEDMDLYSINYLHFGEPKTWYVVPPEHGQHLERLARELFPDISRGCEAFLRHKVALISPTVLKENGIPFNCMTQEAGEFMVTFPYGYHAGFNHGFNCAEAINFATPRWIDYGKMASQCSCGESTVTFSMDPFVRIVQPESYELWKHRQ
ALDH1A1 block: qHTS Assay for Inhibitors of Aldehyde Dehydrogenase 1 (ALDH1A1); Purified ALDH1A1, NADH fluorescence, propionaldehyde substrate; Potency, µM (top dose mostly 75.3 µM), without a hit: top-dose activity, negative = inhibition, actives largely listed as inhibitors; actives 7.3% (n = 220,000);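 further: potency means the concentration at half of the fitted maximal effect; plate controls were no enzyme wells and a reference inhibitor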
HPGD block: qHTS Assay for Inhibitors of HPGD (15-Hydroxyprostaglandin Dehydrogenase); 15-hydroxyprostaglandin dehydrogenase [NAD(+)] (Homo sapiens), P15428; purified HPGD, NADH fluorescence kinetic, PGE2 substrate; Potency, µM, for inactives: at the highest dose activity change, negative = inhibition, hits mostly inhibitors; actives 4.3% (n = 150,000); further: potency means the concentration at half of the fitted maximal effect
Target sequence (P15428 whole entry, looked up): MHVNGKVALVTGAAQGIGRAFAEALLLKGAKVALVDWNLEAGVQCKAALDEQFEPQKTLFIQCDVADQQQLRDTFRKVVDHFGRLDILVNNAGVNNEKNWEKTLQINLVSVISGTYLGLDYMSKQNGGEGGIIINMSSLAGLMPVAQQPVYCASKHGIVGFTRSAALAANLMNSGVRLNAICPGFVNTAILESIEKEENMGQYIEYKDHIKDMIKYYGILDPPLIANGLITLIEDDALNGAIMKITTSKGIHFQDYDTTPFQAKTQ
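NADH formation kinetics: reaction with 30 uM PGE2 and 1 mM NAD+ (final), 20 nM enzyme, Tris-HCl pH 8 with Tween 20, after 15 min compound preincubation at room temperature. Fluorescence change, last versus first of five reads.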
PNC assembly inh: High Content Assay for Compounds that inhibit the Assembly of the Perinucleolar Compartment | activity change (PNC), negative = inhibition, % at 10 µM | AID 2417, 2010 | actives 3.1% (n = 140,000) | PC3M PTB-GFP, PNC prevalence imaging, 16 h; stronger effect = lower value;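 active means readout at or below -70, meaning at least 70% loss of cells showing the perinucleolar compartment, a nuclear body marking cancer cells; inconclusive means readout between -30 and a set limit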;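 further: plate controls were DMSO wells for no effect and camptothecin positive control wells for full effect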
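PC3M cells stably expressing PTB-GFP, 750–1000 cells/well, treated 16 h at 37 °C with compound (23 nl of library stock), in duplicate. After paraformaldehyde fixation and Hoechst stain, imaged at 20x; PNC prevalence scored by image analysis.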
Numbers without * were called inactive; ? = inconclusive; / = not tested or not shown; [ ] = dose if it differs, or a comment. A selection: hits, their analogues and other compounds. The true share with any hit is near 11%. Unless noted, the call rests on the fitted dose curve; in most records, active means well fitted inhibition curve with a large enough effect (not every such curve was filed as active); inconclusive means small, poorly fitted or top-dose-only effect, or another doubt; inactive means no such curve, though single readings can be large or run the other way. Unless noted, on the % scale 0 is the no-effect control and ±100 the full control effect.

SMILES	JMJD2E inh	ALDH1A1 block	HPGD block	PNC assembly inh
CCOC(=O)c1c(NC(=O)Cn2cnc3sc(C)c(-c4ccccc4)c3c2=O)sc(C)c1C	-4.4%	?	?	7.1
CCOC(=O)COc1cc2oc(=O)cc(C)c2cc1[N+](=O)[O-]	0.1%	1.0%	/	/
O=C1C2CC=CCC2C(=O)N1c1ccc(NCCc2ccc(O)cc2)c([N+](=O)[O-])c1 (centres undefined)	-4.6%	?	-27.2%	-1.8
NCCC[C@@H](CC(=O)N[C@@H]1CCCC[C@H]1C(=O)N[C@H](CC(=O)N[C@@H](CCC(=O)O)CC(=O)O)Cc1c[nH]c2ccccc12)NC(=O)C[C@H](Cc1c[nH]c2ccccc12)NC(=O)[C@@H]1CNCC[C@H]1N	-23.2%	-4.6%	-4.8%	/
CCn1c(SCC(=O)OC)nnc1-c1ccccc1	3.6%	7.5%	/	/
N#Cc1cc(-c2ccccc2)nn1-c1ccccc1	?	22.4µM*	12.6µM*	2.2
COc1ccccc1OCCC(=O)OCC(=O)c1[nH]c(C)c(C(C)=O)c1C	-5.9%	25.1µM*	/	/
Cc1ccc(C)c(OCCn2cc(/C=C(\C#N)C(=O)NCc3ccco3)c3ccccc32)c1	281.1%	30.2%	18.1%	-85.6*
O=C(NCc1cccnc1)C(=O)NCC1OCCN1S(=O)(=O)c1ccc(Cl)cc1 (centres undefined)	10.2%	12.4%	-6.1%	-118.9*
CCOC(=O)CSc1nc(C)cc(C)c1C(N)=O	0.4%	7.3%	/	/
Cc1cc(C)c(NC(=O)CN2CCN3CCCC3C2)c(C)c1 (centres undefined)	0.8%	2.0%	-7.4%	15.1
Cc1cc2nc3c(=O)[nH]c(=O)nc-3n(C)c2cc1C=O	/	0.7%	-10.0%	/
Cc1ccsc1-c1n[nH]c(=S)n1C1CCCCC1	-19.1%	3.3%	-28.8%	6.2
CN(C(=O)c1ccccc1)c1ccc(OCC(=O)NC2CCS(=O)(=O)C2)cc1 (centres undefined)	3.2%	14.1µM*	-14.8%	-12.8
C=CCN1C(c2ccc(Br)cc2)=CS/C1=C(/C#N)c1nnc(N2CCOCC2)n1-c1ccccc1	?	3.16µM*	5.5%	-10.8
O=C(C1=C(O)C(=O)N(CCCN2CCOCC2)C1c1ccncc1)c1cc2ccccc2o1 (centres undefined)	-16.7%	14.1µM*	-6.9%	14.8
Cc1ccc(C)n1-n1cnc2sc(-c3ccccc3)cc2c1=O	-13.6%	?	28.2µM*	4.5
O=C(O/N=C1\CCS(=O)(=O)c2sccc21)c1c(F)cccc1F	-4.1%	?	/	/
CCCSc1nc(N2CCOCC2)c2c(c1C#N)CCCC2	-3.5%	14.1µM*	/	25.2
C/C(CC(=O)NC12CC3CC(CC(C3)C1)C2)=N\NC(=O)Cc1cccs1	6.9%	8.91µM*	-13.7%	-25.8
Cc1ccc(C2C3=C(CC(C)(C)CC3=O)Nc3onc(C)c32)cc1 (centres undefined)	?	?	?	33.6
COc1ccc(/C(=C\C(=O)O)c2nccc3cc(OC)c(OC)cc23)cc1OC	3.5%	-3.1%	2.1%	/
CN(C)C(=O)c1ccc(-c2cc(C(F)(F)F)n(C)n2)s1	-5.6%	?	/	/
COc1ccc(N(C(=O)CCl)C(C)(C(=O)Nc2c(C)cccc2C)c2ccccn2)cc1 (centres undefined)	-0.7%	3.9%	0.8%	-5.4
CSCC[C@@H](C(=O)O)N(C)C	/	7.0%[13.5 µM]	-5.3%	/
SMILES	JMJD2E inh	ALDH1A1 block	HPGD block	PNC assembly inh
CN(C)CCC(=O)c1ccc(F)cc1	-0.1%	/	/	/
COCCNC(=O)c1ccc(CN2CCOCC2)cc1	-4.5%	0.9%	-16.3%	-7.6
C=CCn1c(SCC(=O)NCC2CCCO2)nnc1-c1ccccc1 (centres undefined)	-0.7%	5.2%	/	/
Cc1cc2c(c(=O)o1)C1(C(=O)N(CC(=O)O)c3ccccc31)C(C#N)=C(N)O2 (centres undefined)	?	1.3%	-18.2%	-6.8
CCCCNC(=S)N(C)/N=C/c1c(F)cccc1F	6.5%	-6.8%	-8.1%	42.3
CCCn1c(CCC(=O)O)nc2cc(S(=O)(=O)N3CCCC3)ccc21	-2.0%	/	/	/
Cc1ccccc1NC(=O)Cc1nc(CCl)cs1	-4.4%	11.2µM*	20µM*	?
C=CCn1c(SCC(=O)c2ccccc2)nnc1-c1ccc2c(c1)OCO2	-11.5%	25.1µM*	5.62µM*	-27.0
Clc1cnc2nc(SC/C=C/c3ccccc3)[nH]c2c1	8.6%	/	/	/
O=C(C1CCCCC1)N(CCN1CCN(c2ccccc2CO)CC1)c1ccccn1	/	-2.9%	/	/
COc1ccc2nc(NS(=O)(=O)c3ccc(NC(C)=O)cc3)sc2c1	-1.2%	-7.9%	28.2µM*	0.3
O=C(CNC(=O)Cc1ccccc1)N=Nc1c(O)n(Cc2ccc3c(c2)OCO3)c2ccccc12	-3.2%	3.98µM*	/	?
CC(C)(C)Cn1c(=O)[nH]c(=O)c2cc([N+](=O)[O-])cnc21	-26.3%	-0.8%	-17.9%	-113.8*
COc1ccc(CCNC(=S)Nc2ccccc2C)cc1	0.2%	4.0%	-2.4%	-6.4
CCn1c(SCC(=O)c2ccc(C)cc2)nnc1-c1ccncc1	2.7%	?	31.6µM*	-2.2
Oc1ccc(/C=N/Nc2cc(N3CCOCC3)nc(N3CCOCC3)n2)cc1O	28.2µM*	-7.5%	-19.7%	51.2
CC(C)S(=O)(=O)c1cnc(N2CCOCC2)nc1N	7.8%	/	/	/
O=c1[nH]n2c(=O)c3c([nH]c2c1N=Nc1cccc(C(F)(F)F)c1)CCCC3	-24.5%	0.2%	-26.6%	-19.1
CCc1ccc(-n2c(C)cc(/C=N/NC(=O)c3ccncc3)c2C)cc1	4.2%	7.94µM*	/	/
COC(=O)c1[nH]c(C)c(/C(O)=C2\C(=O)C(=O)N(CCCN3CCOCC3)C2c2ccccn2)c1C (centres undefined)	?	10µM*	?	-2.2
O=C(Nc1sc2c(c1C(=O)O)CCCCC2)c1cccs1	-2.9%	?	/	/
CCOC(=O)/C=C(\C)Sc1cc(O)c2ccccc2c1O	3.55µM*	/	/	/
CC1=C(C(=O)O)N2C(=O)[C@@H](NC(=O)C(N)C3=CCC=CC3)[C@H]2SC1 (some centres undefined)	22.4µM*	-12.6%	-25.0%	/
O=S(=O)(NC1CCCCC1)c1cccc(-c2nnc(-c3ccccc3)o2)c1	?	?	17.8µM*	35.1
O=S1(=O)C=C(SCc2ccc(Cl)c(Cl)c2)Nc2ccccc21	0.6%	5.1%	-6.1%	65.4
CC(/C=C/c1ccco1)=N/NC(=O)Cc1cccs1	-27.5%	2.82µM*	-20.7%	17.2
COCCNC(=O)CSc1nc2cc3c(cc2c(=O)n1Cc1ccco1)OCO3	3.1%	12.6µM*	-6.0%	-22.6
O=C(NCc1ccco1)c1ccc(COc2ccccc2Cl)cc1	2.1%	?	14.1µM*	56.8
